USP10 inh: human USP10 deubiquitinase inhibition. purified USP10, Ub-rhodamine fluorescence, 60 min. inhibition, % at 20 µM. AID 1645856. 47,000 compounds, 1.1% hits. Q14694
USP17 inh: inhibitors of human USP17 deubiquitinase | AID 1645855 | purified USP17, Ub-rhodamine cleavage fluorescence, 3 h | 47,000 compounds, 6.5% hits | A8MUK1 | inhibition, % at 50 µM
USP30 block: human USP30 deubiquitinase inhibition. inhibition, % at 25 µM. purified USP30, Ub-rhodamine cleavage fluorescence. Q70CQ3. 47,000 compounds, 5.3% hits
Target sequence (Q70CQ3 whole entry, looked up): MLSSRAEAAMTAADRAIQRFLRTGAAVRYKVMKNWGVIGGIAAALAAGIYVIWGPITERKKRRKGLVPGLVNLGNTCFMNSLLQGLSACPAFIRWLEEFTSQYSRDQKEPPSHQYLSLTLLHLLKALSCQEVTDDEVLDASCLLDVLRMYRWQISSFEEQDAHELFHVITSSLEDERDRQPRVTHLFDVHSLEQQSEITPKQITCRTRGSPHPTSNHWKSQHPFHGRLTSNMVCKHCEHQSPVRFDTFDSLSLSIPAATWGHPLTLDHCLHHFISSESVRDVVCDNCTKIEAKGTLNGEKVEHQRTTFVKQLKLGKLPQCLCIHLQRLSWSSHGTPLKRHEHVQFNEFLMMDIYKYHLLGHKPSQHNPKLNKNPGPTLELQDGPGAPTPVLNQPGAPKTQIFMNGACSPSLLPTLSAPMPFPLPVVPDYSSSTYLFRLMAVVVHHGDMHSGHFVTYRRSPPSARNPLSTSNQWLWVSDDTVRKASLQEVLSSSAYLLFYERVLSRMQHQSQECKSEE
USP8 block: human USP8 deubiquitinase inhibition; P40818; purified USP8, Ub-rhodamine cleavage fluorescence, 30 min; inhibition, % at 20 µM; 47,000 compounds, 4.2% hits; AID 1645853
USP28 block: inhibitors of human USP28 deubiquitinase. 47,000 compounds, 3% hits. inhibition, % at 25 µM. AID 1645857. purified USP28, Ub-rhodamine cleavage fluorescence, 30 min. Q96RU2
Numbers without * were called inactive; nt = no result given. Shown are actives, neighbours in structure and some others; about 14% of the full set was active somewhere. Cut-off read from the data, not from the text of the source: active = inhibition above about 30%; inactive = the rest.

SMILES	USP10 inh	USP17 inh	USP30 block	USP8 block	USP28 block
COCCCn1c(C(=O)NCc2ccc(F)cc2)cc2c(=O)n3ccccc3nc21	9	38*	-26	-8	-14
CN(C)S(=O)(=O)c1ccc(C(=O)Nc2c(C#N)oc3ccccc23)cc1	11	51*	26	0	27
Cc1cc(Cl)ccc1OCC(=O)Nc1ncnc2sc3c(c12)CCCC3	-1	26	-51	-9	-7
O=S(=O)(c1ccccc1)N1CCC2(CC1)NCCN=C2NCc1ccc2c(c1)OCO2	-2	-1	-3	-2	-10
COc1cccc(-c2cc(CC(=O)NCc3c(F)cccc3F)no2)c1	-1	45*	27	28	18
COc1ccc2[nH]c(C(=O)N3CCN(C(=O)c4ccccc4)CC3)cc2c1	-5	-9	-9	-17	-4
Cc1ncsc1CN1CCCC(C)(c2nc(C)c3c(n2)N(C(C)C)C(=O)C3)C1 (centres undefined)	-7	-13	-35	-4	-14
CCn1c(SCC(=O)N2c3ccccc3CC2C)nnc1-c1ccc2c(c1)OCCO2 (centres undefined)	0	21	73*	-3	3
CCN1CCc2nc(NC(=O)CCCOc3ccc(C(C)=O)cc3)sc2C1	-5	44*	36*	-23	13
Cc1cccc(-c2noc(-c3nn(-c4cccc(C)c4)ccc3=O)n2)c1	5	10	-14	5	-4
O=C(c1ccc(F)cc1F)N1CCN(Cc2nnnn2-c2cccc(F)c2)CC1	2	-9	-3	-5	-5
CC1CCc2c(sc3nc(CN4CCOCC4)nc(Nc4ccc(C(C)(C)C)cc4)c23)C1 (centres undefined)	3	16	9	31*	4
COc1cnc(CSc2ncccn2)cc1OCC(=O)Nc1c(C)cc(C)cc1C	-2	-23	0	-69	-9
COc1ccc(Nc2cc(C(=O)N3CCN(c4ccccn4)CC3)c3ccccc3n2)c(OC)c1	0	-6	-42	3	-16
COC(=O)c1cccc(Nc2c(-c3ccccc3O)nc3cnccn23)c1	-3	-8	nt	-8	nt
C=C1CCC[C@]2(C)C[C@H]3OC(=O)C(CN(C)CC(O)c4ccc(O)cc4)[C@H]3CC12 (some centres undefined)	3	-7	11	-2	-7
COc1ccc(Nc2nc(-c3ccccc3)c(C(=O)Nc3ccc(F)c(Cl)c3)s2)cc1	4	5	20	29	5
COc1ccc(NCc2cc(=O)n3[nH]c(NCc4ccc(C(C)C)cc4)nc3n2)cc1	-12	56*	16	-41	20
COCCNc1nnc(Cc2ccccc2)c(=O)[nH]1	0	8	22	11	14
Cn1c(SCc2ccc(C(C)(C)C)cc2)nc(-c2ccccc2)c1-c1ccccc1	11	19	34*	8	12
CCC(C)c1ccc(O[C@@H]2O[C@@H]3COC(c4ccccc4)O[C@H]3[C@H](O)[C@H]2NC(C)=O)cc1 (some centres undefined)	10	40*	82*	22	34*
CN1C(=O)[C@@H]2CN(C(=O)c3ccncc3)CCN2C(=O)[C@H]1Cc1ccccc1	3	-5	3	0	-4
O=S(=O)(c1ccc2c(c1)OCCCO2)N1CCN(Cc2nc3ccccc3s2)CC1	-4	-24	-49	-8	-14
COc1ccc(-c2nccn3cc(C(=O)NCc4nc5ccccc5n4C)nc23)cc1	-9	-8	-254	36*	-41
Cc1cc(N2CCC(NC(=O)NCc3ccc(F)cc3)C2=O)ccc1F (centres undefined)	5	70*	12	1	3
SMILES	USP10 inh	USP17 inh	USP30 block	USP8 block	USP28 block
CCc1ccc(NC(=O)Cn2c(N3CCOCC3)nc3cc(C)n(C)c3c2=O)cc1	-5	40*	33*	14	8
O=C(CCc1ccccc1)Nc1cc(F)c2nc(N3CCCCC3)ccc2c1	-3	28	-14	70*	10
CC(=O)Nc1ccc(-c2nc(Cn3nc(C)cc3C)c(C)o2)cc1	-1	-16	-22	-5	-15
CCc1cc(C(=O)c2ccc(OC)cc2)c(NC(=O)CCC(=O)O)s1	6	29	31*	1	8
Cn1c(CCNC(=O)c2[nH]nc3c2CCc2ccccc2-3)nc2ccccc21	18	78*	-11	59*	52*
Cc1ccc2c(c1)c(N1CCCC1=O)c(C(=O)NCCN1CCOCC1)n2C	-2	-7	-20	3	-10
O=C(NCCCc1nc2ccccc2n1Cc1c(F)cccc1Cl)c1ccco1	1	34*	11	10	5
CCn1nccc1-c1cncc(CC2CCN(S(C)(=O)=O)CC2)n1	2	-11	0	-10	0
COc1ccc(CC(=O)NCc2ccc3c(c2)cc(C)n3C)cc1OC	-6	-31	-213	-59	-56
Cc1ccc(C)c(NC(=O)NCCc2cn(C)c3ncccc23)c1	-1	37*	18	14	17
Cc1cc(=O)n(CC(=O)Nc2ccc(F)cc2)c(Nc2ccc(F)cc2)n1	0	-4	1	1	2
Cc1ccc(-n2ccn3c(CCC(=O)NCc4ccc(F)cc4)nnc3c2=O)cc1C	10	-1	27	67*	14
O=C(c1cc(-c2ccc(Cl)cc2)n[nH]1)N1CCN(C(=O)c2ccco2)CC1	3	70*	10	-4	3
Cc1cccc(N2C(=O)/C(=C\c3ccc4c(c3)OCCO4)c3ccccc3C2=O)c1	-6	55*	6	88*	13
Cc1cc(C)c(C(=O)N2CCCC(C(=O)NCc3ccccc3Cl)C2)[nH]1 (centres undefined)	-4	nt	-30	-15	-8
CCc1cc2c3c([nH]c2cc1S(=O)(=O)NCc1ccccc1)CCCC3=O	4	-17	-31	-23	11
CC(C)CC(=O)N1CCCC1c1nnc(C(=O)Nc2cccc(F)c2)s1 (centres undefined)	0	-27	-1	-44	4
Cc1cc(N2CCN(C)CC2)n2nc(CN3CCCCC3C)nc2n1 (centres undefined)	0	39*	-18	-42	-7
COc1ccc2c(c1)c1ncn(CCCn3ccnc3)c(=O)c1n2C	1	1	-1	5	1
COc1ccc(OC)c(S(=O)(=O)N2CCN(Cc3nnnn3-c3ccccc3)CC2)c1	-3	7	18	0	7
Cc1cc(=O)oc2cc(OCC(=O)NCc3ccccn3)ccc12	1	12	20	0	11
Fc1ccc(-c2nc(C3CC3)ncc2-c2nnnn2-c2ccccc2)cc1F	5	15	30*	23	17
CCOC(=O)CSc1nnc(-c2cnn(-c3ccccc3)c2N)o1	1	58*	21	10	15
O=C(C1CCC1)N1CCC(c2nc3c(nnn3Cc3ccccc3Cl)c(=O)[nH]2)CC1	7	25	32*	19	18
Cc1nc2ccccc2n1CCC(O)c1ccccc1 (centres undefined)	-1	4	10	10	7
O=C1CN(C(=O)CC2CCCCC2)C(c2ccccc2)c2cc(Cl)ccc2N1 (centres undefined)	12	27	43*	34*	30
Cc1cccc(NC(=O)COc2coc(CN3CCc4ccccc4C3)cc2=O)c1	-4	6	-28	35*	2
Cc1c(CN2CCc3c(nc(-c4cccnc4)[nH]c3=O)C2)[nH]c2ccccc12	-1	-29	-127	14	-22
